Measurements reported in PubChem BioAssay (NCATS).
Records with an inconclusive call do not appear. Activity calls are given as the source filed them. Calls come from the whole dose curve; as a rule, active = well fitted curve in the direction sought with a large enough effect; inconclusive = small, poorly fitted or top-dose-only effect, or another doubt; inactive = no such curve, though single readings can be large; an effect the other way counts as inactive or inconclusive.

How the values were obtained:
[1] = HPAF-II 24hr Apoptosis Induction qHTS against the NCATS CANVASS Library (AID 1347356)
How it was run: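 500 HPAF-II cells/well; compounds in 11-pnt qHTS; 24 h, 37 C/5% CO2; Caspase-Glo 3/7 added, 15 min RT dark; luminescence read. Doxorubicin control.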

[2] = HEK293 18hr Apoptosis Induction qHTS against the NCATS CANVASS Library (AID 1347357)
How it was run: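 Cells seeded at 500/well in DMEM + 10% FBS. Compounds pinned, 11 concentrations. 18 h, 37 degrees C/5% CO2. Caspase-Glo 3/7 added, 15 min RT dark, luminescence read.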

[3] = HPAF-II 12hr Apoptosis Induction qHTS against the NCATS CANVASS Library (AID 1347358)
How it was run: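 Caspase-Glo 3/7 luminescence (DEVD substrate) reports caspase activity in HPAF-II cells after 12 h compound treatment at 37 degrees C. Compounds were tested in an 11-point series. Doxorubicin served as control.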

[4] = HEK293 24hr Apoptosis Induction qHTS against the NCATS CANVASS Library (AID 1347359)
How it was run: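 HEK293 cells (500/well, DMEM + 10% FBS) were exposed to compounds in an 11-point series for 24 hours at 37 degrees C, then caspase-3/7 activity was read by Caspase-Glo DEVD luciferase luminescence after 15 min.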

[5] = HPAF-II 18hr Apoptosis Induction qHTS against the NCATS CANVASS Library (AID 1347360)
How it was run: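 Seed HPAF-II cells at 500/well in DMEM + 10% FBS, pin-transfer compounds, incubate 18 hours at 37 degrees C/5% CO2, add Caspase-Glo 3/7 reagent, wait 15 min, read luminescence.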

[6] = HEK293 12hr Apoptosis Induction qHTS against the NCATS CANVASS Library (AID 1347361)
How it was run: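 Cells are seeded, dosed with an 11-point compound series and incubated 12 hours. Caspase-3/7 activity is detected by luminescent DEVD-substrate reagent after 15 minutes at room temperature.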

[7] = tested on: NAD(P)H diaphorase (Clostridium kluyveri); experiment: Diaphorse counterscreen qHTS: Assay Interference Panel against the NCATS CANVASS Library (AID 1347362)
How it was run: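 Clostridium kluyveri diaphorase in PBS with 0.01% Tween-20 was preincubated 15 min at room temperature in the dark with compounds (11-point series). Resorufin fluorescence (ex 525/20, em 598/25) was read 5 min after adding resazurin/NADH.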

[8] = biological target: Luciferin 4-monooxygenase (Photinus pyralis) (UniProt P08659); experiment: Firefly luciferase counterscreen qHTS: Assay Interference Panel against the NCATS CANVASS Library (AID 1347363); note: series mostly up to about 57 µM
How it was run: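 Purified P. pyralis luciferase was added to compounds (11-point series) preincubated 15 min at room temperature with substrate containing 0.013 mM D-luciferin and 0.013 mM ATP; luminescence was read after 5 min.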

[9] = KB-3-1 Cancer Cell Toxicity qHTS against the NCATS CANVASS Library (AID 1347366); note: nearly all actives have a fitted effect of over 75% in size; note: potency is the fitted concentration of half-maximal effect
How it was run: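 Luminescence from CellTiter-Glo (10 min, room temperature) measured KB-3-1 viability after 72 hr compound exposure at 37C. Cells were seeded at 500/well and tested in an 11-point series.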

[10] = G06 Cancer Cell Toxicity qHTS against the NCATS CANVASS Library (AID 1347368); note: nearly all actives have a fitted effect of over 60% in size; note: potency is the fitted concentration of half-maximal effect
How it was run: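 ATP luminescence (CellTiterGlo) readout of cytotoxicity. Canine G06 glioma cells, 500/well, 72 hr incubation at 37C with compounds; bortezomib titration served as control.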

[11] = MCF7 Cancer Cell Toxicity qHTS against the NCATS CANVASS Library (AID 1347369)
How it was run: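 Cells seeded at 500/well, then compound pinned. Plates incubated 72 hr at 37C, 5% CO2. CellTiterGlo added; luminescence read.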

[12] = qHTS for ATAD5 Antagonist screened against the NCATS CANVASS Library (AID 1347370); note: nearly all actives have a fitted effect of over 65% in size; note: potency is the fitted concentration of half-maximal effect
How it was run: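 HEK293T-ATAD5 luc reporter, 2000 cells/well; 5hr attach; cpd + 10 uM 5-FUrd; 16hr 37C, 5% CO2. Readouts: CellTiter-Fluor fluorescence (1hr), then Amplite luciferase luminescence (30min RT).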

[13] = J3T Cancer Cell Toxicity qHTS against the NCATS CANVASS Library (AID 1347371); note: potency is the fitted concentration of half-maximal effect
How it was run: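 Dog glioma J3T, 500 cells/well; cpd 11-pt qHTS; 72 hr, 37C/5% CO2; CellTiterGlo ATP luminescence readout.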

[14] = 10-beta competent E. coli microbial cell viability qHTS against the NCATS CANVASS Library (AID 1347376); note: series mostly up to about 46 µM
How it was run: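 Luminescence from BacTiter-Glo ATP detection served as the viability read-out; bacteria (0.2 OD) had been incubated overnight at 37C with pin-transferred compounds at 11 concentrations.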

[15] = qHTS for H2AX Agonists against the NCATS CANVASS Library (AID 1347378);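 note: phospho-H2AX S139 level in CHO-K1 lysates by TR-FRET emission ratio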
How it was run: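 CHO-K1, 1000 cells/well, o/n 37C; cpd several conc, 3 hr 37C, 0.76% DMSO; lyse 30 min RT; cryptate anti-pH2AX(S139) + d2 anti-H2AX, 24 hr RT; HTRF 665/620.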

[16] = qHTS for Inflammasome Signaling Inhibitors: IL-1-beta AlphaLISA screen against the NCATS CANVASS Library (AID 1347379);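 note: human THP-1 cells primed with LPS then triggered with ATP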;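 for Potency: secreted IL-1B measured as AlphaLISA emission at 615 nm; potency is the fitted concentration of half-maximal effect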
How it was run: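 THP-1, 1 hr compound pre-incubation, then LPS 250 ng/mL + ATP 1.25 mM (final); 16 hr total with compound; IL-1B AlphaLISA, ex 680/em 615 nm; 11-point qHTS, up to 57.5 uM final.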

[17] = Inflammasome Signaling qHTS Counterscreen: IL-1-beta AlphaLISA counterscreen against the NCATS CANVASS Library (AID 1347381);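 note: cell-free check with purified IL-1β in medium and no THP-1 cells; series mostly up to about 57 µM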
How it was run: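 Here, no cellular stimulation occurs; compounds in an 11-point series meet 4 pg purified IL-1-beta directly. Bead-based AlphaLISA detection follows (1 h acceptor/antibody, then 30 min donor, dark, room temperature), with excitation at 680 nm.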

[18] = Cytotoxicity qHTS for assessment of Hepg2 cells membrane integrity screened against the NCATS CANVASS Library (AID 1347387)
How it was run: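 LDH release read by fluorescence (560 nm ex/590 nm em) after CytoTox-ONE addition and 10 min RT; signal tracks lysed cells. HepG2, 2000 cells/well, plated overnight; compound 5 hr, 37C, 5% CO2, final 0.59 nM - 46 uM, 11 points.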

[19] = qHTS for activators of dead-cell proteases activity screened against the NCATS CANVASS Library (AID 1347392);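 note: luminescence from protease leaking out of membrane-damaged cells cleaving impermeant substrate; rising signal means more cytotoxicity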
How it was run: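 Cytotoxicity in HepG2 cells was assessed by released protease cleaving AAF-aminoluciferin, with luminescence as signal. Exposure lasted 5 h at 37C across an 11-point series.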

[20] = Redox Reaction Profiling qHTS: Assay Interference Panel against the NCATS CANVASS Library (AID 1347401); note: potency is the fitted concentration of half-maximal effect
How it was run: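 Quantitative HTS over an 11-point series was run in HEPES pH 7.3 with 50 mM NaCl, 200 uM DTT and 5 uM resazurin. Initial and 15-min resorufin fluorescence readings were taken.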

Measured: Potency

Sequence of Luciferin 4-monooxygenase (Photinus pyralis) (P08659 whole entry, looked up): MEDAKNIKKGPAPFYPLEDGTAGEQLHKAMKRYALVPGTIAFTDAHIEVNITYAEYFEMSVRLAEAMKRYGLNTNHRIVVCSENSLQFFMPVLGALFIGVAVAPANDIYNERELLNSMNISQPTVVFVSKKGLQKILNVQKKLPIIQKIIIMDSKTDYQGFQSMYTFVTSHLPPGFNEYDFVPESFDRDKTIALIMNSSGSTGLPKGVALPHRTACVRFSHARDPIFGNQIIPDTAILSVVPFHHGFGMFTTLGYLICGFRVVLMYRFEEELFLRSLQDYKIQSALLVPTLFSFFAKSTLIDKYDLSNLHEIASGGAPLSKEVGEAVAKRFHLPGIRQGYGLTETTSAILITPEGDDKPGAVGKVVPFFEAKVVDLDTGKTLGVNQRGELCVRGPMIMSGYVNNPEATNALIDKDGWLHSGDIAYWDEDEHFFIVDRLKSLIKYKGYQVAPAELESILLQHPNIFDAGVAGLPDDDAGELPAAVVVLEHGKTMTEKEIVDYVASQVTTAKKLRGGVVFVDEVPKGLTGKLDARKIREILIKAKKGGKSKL

O=Cc1ccc2n1C[C@]1(OC2)O[C@H](CO)[C@@H](O)[C@@H]1O
inactive: [1] | [2] | [3] | [4] | [5] | [6] | [7] | [8] | [9] | [10] | [11] | [12] | [13] | [14] | [15] | [16] | [17] | [18] | [19] | [20]

C/C(=C\[C@H](C)C(=O)/C=C/CC1CC(=O)NC(=O)C1)[C@@H]1OC(=O)/C=C/CC/C=C/C[C@@H](O)[C@@H]1C
inactive: [1] | [2] | [3] | [4] | [5] | [6] | [7] | [8] | [14] | [17] | [18] | [19]
active: [9] 11.8 µM | [10] 1.05 µM | [12] 3.31 µM | [13] 3.72 µM | [16] 6.11 µM

CO[C@H]1/C=C/CCCCC(=O)O[C@@H](/C(C)=C/[C@H](C)C(=O)C[C@H](O)CC2CC(=O)NC(=O)C2)[C@@H](C)C1
active: [10] 5.26 µM | [12] 20.9 µM
inactive: [1] | [2] | [3] | [4] | [5] | [6] | [7] | [8] | [11] | [14] | [15] | [16] | [17] | [18] | [19]

COC(=O)c1cc2cc3c(c(O)c2c(=O)o1)OC1(CC3)CC2=C(O1)C(=O)c1c(O)c(OC)cc(OC)c1C2=O (stereo not given)
inactive: [1] | [2] | [3] | [4] | [5] | [6] | [8] | [12] | [13] | [14] | [17] | [18] | [19]

CCCc1c2c([nH]c(=O)c1C)C(=O)c1[nH]c(=O)c(C)c(CCC)c1C2=O
active: [20] 0.857 µM
inactive: [1] | [2] | [3] | [4] | [5] | [6] | [8] | [9] | [11] | [12] | [13] | [14] | [16] | [17] | [18] | [19]

O=Cc1ccc2n1C[C@]1(C[C@H](O)[C@@H](CO)O1)OC2
inactive: [1] | [2] | [3] | [4] | [5] | [6] | [7] | [8] | [9] | [10] | [11] | [12] | [13] | [14] | [15] | [16] | [17] | [18] | [19] | [20]

C/C1=C/[C@@H](C)[C@H](O)[C@@H](O)/C=C/CC/C=C/C(=O)O[C@@H]1[C@H](C)C(=O)/C=C/CC1CC(=O)NC(=O)C1
inactive: [1] | [2] | [3] | [4] | [5] | [6] | [7] | [8] | [9] | [11] | [14] | [15] | [16] | [17] | [18] | [19]
